VACV mCherry inh: inhibitors of vaccinia virus infection (mCherry reporter signal) | Potency, µM (series often up to 36.5 µM), inactives show top-dose activity change, negative = inhibition, most hits filed as inhibitors | Vaccinia virus mCherry reporter infection, fluorescence | 310,000 tested, 0.63% active | AID 720579; calls by dose curve; tested in A549 cells; further: potency means the concentration at half of the fitted maximal effect; on the % scale 0 is the no-effect control and ±100 the full control effect; nearly all actives have a fitted effect of over 35% in size
VACV Venus inh: vaccinia inhibition (Venus reporter); Vaccinia virus Venus reporter expression, fluorescence; Potency, µM (series often up to 36.5 µM), for the others: at the highest dose activity change, negative = inhibition, actives largely listed as inhibitors; 330,000 tested, 0.46% active; calls by dose curve; tested in A549 cells; further: potency means the concentration at half of the fitted maximal effect; on the % scale 0 is the no-effect control and ±100 the full control effect; nearly all actives have a fitted effect of over 30% in size
Shiga toxin inh: Shiga toxin inhibition | 290,000 tested, 9.2% active | inhibition, % at 38.7 µM | AID 2315 | Vero cells, Shiga toxin protein synthesis inhibition reporter; in the data active means inhibition mostly above about 28%, no sharp cut-off; inactive means mostly below about 43%; further: 0% is about no effect
LASV entry inh: Lassa virus entry inhibition; Potency, µM (highest dose often 37.9 µM), without a hit: at the top dose activity change, negative = inhibition, hits mostly inhibitors; Lassa virus pseudotype entry inhibition, cell reporter; 300,000 tested, 1.2% active; calls by dose curve; tested in HEK293 cells; further: potency means the concentration at half of the fitted maximal effect; on the % scale 0 is the no-effect control and ±100 the full control effect; nearly all actives have a fitted effect of over 50% in size
MARV entry inh: inhibitors of Marburg virus binding or cell entry; Potency, µM (titrated, usually from 37.8 µM), without a hit: top-dose activity change, negative = inhibition, hits mostly inhibitors; Marburg virus pseudotyped entry inhibition, cell reporter; 300,000 tested, 1.8% active; AID 540276; calls by dose curve; tested in HEK293 cells; further: potency means the concentration at half of the fitted maximal effect; on the % scale 0 is the no-effect control and ±100 the full control effect
CHX counter: counter-screen for Shiga toxin inhibitors: cycloheximide protein synthesis inhibition. cell reporter, cycloheximide protein synthesis inhibition counterscreen. max response, %. 300,000 tested, 12% active; in the data active means max response mostly above about 13%, no sharp cut-off; inactive means mostly below about 14%; further: read at 38.3 µM for the half of the compounds with a filed dose; 0% is about no effect
* = called active by the depositor; [ ] = remark or other dose. This excerpt belongs to a sample that is enriched for hits.

Screening C=CCSc1nnc(-c2ccccc2N=Cc2c(C)[nH]n(-c3ccccc3)c2=O)c(=O)[nH]1 returned VACV Venus inh -8%, Shiga toxin inh 56, LASV entry inh 6%, MARV entry inh inconclusive and CHX counter 23*.
For CCN(C(=O)c1cn(-c2ccc(OC)cc2)c(=O)c2ccccc12)c1cccc(Cl)c1 the results were VACV mCherry inh -9%, VACV Venus inh -7% and LASV entry inh 1%[46.1 µM].
For COc1cc([C@@H]2C(C(C)=O)=C(O)C(=O)N2c2ccc(Br)cn2)ccc1O the results were MARV entry inh -9%.
For CC(=O)Nc1ccc(/C=C2/Sc3ccccc3C2=O)cc1 the results were VACV mCherry inh -23%, VACV Venus inh -2%, Shiga toxin inh 22, LASV entry inh -21%[46.1 µM], MARV entry inh -27%[46.1 µM] and CHX counter 10.
`COCCN(C(=O)c1ccccc1F)c1nnc(-c2ccc(OC)cc2)s1` gave Shiga toxin inh 46* and CHX counter 32*.
For NS(=O)(=O)c1ccc(CCNC(=O)c2ccc(Cl)c(S(=O)(=O)NCc3ccco3)c2)cc1 the results were VACV mCherry inh -11%, VACV Venus inh 16%, LASV entry inh 9%[46.1 µM] and MARV entry inh -18%[46.1 µM].
CN(C(=O)c1ccc(NC(=O)Cc2cccc(NC(=O)C3CCN(C(=O)c4ccccc4)CC3)c2)cc1)C1CCCC1 was read as VACV mCherry inh -14% and VACV Venus inh -14%.
Screening Cc1ccc(S(=O)(=O)N2CCCc3cc(NS(=O)(=O)c4ccccc4)ccc32)cc1 returned VACV mCherry inh -4%, VACV Venus inh -12% and LASV entry inh 10µM*.
O=C(/C=C/c1cccs1)Nc1nc(-c2ccccc2)cs1 was read as Shiga toxin inh 63*, LASV entry inh 8%, MARV entry inh inconclusive and CHX counter 40*.
Screening CCN(CC)C(=O)c1cc(-c2ccc(Cl)cc2)on1 returned VACV mCherry inh -14%, VACV Venus inh -1%, LASV entry inh 16%[46.1 µM] and MARV entry inh inconclusive.
Cc1cc2cc(CNC(=O)Nc3ccccc3)ccc2n1C was read as VACV mCherry inh 10%, VACV Venus inh 43%, Shiga toxin inh 48*, LASV entry inh inconclusive, MARV entry inh 29% and CHX counter 18*.
CCCCNC(=O)c1ccc2c(OCC)n(CCCC)nc2c1 was read as VACV mCherry inh -9%, VACV Venus inh -17%, Shiga toxin inh -14 and CHX counter 11.
COc1ccccc1-c1noc(-c2ccc(NCC3CCCO3)c([N+](=O)[O-])c2)n1 (configuration not stated) was read as VACV mCherry inh -5%, VACV Venus inh -6%, LASV entry inh 4%[46.1 µM] and MARV entry inh -6%[46.1 µM].
`COc1ccc(OC)c(CCNC(=O)Cn2cccc2C(=O)c2ccccc2)c1` gave Shiga toxin inh -10 and CHX counter -1.
For O=C(O)Cn1cnc2ccccc2c1=O the results were VACV mCherry inh -5%, VACV Venus inh -13%, Shiga toxin inh -17, LASV entry inh 14%, MARV entry inh 1% and CHX counter -7.
For CC(C)c1ccc(OCCCCN2CCCCC2)cc1 the results were VACV mCherry inh inactive, VACV Venus inh -3%, Shiga toxin inh 15, LASV entry inh 18%, MARV entry inh 11µM* and CHX counter -1.
Screening Cc1ccc(N/N=C/c2cccnc2)cc1 returned VACV mCherry inh -9%, VACV Venus inh -20%, Shiga toxin inh 84*, LASV entry inh inconclusive, MARV entry inh inconclusive and CHX counter 53*.
Screening O=C1c2ccccc2C(=O)c2ccccc21 returned VACV mCherry inh -9% and VACV Venus inh -5%.
O=C(NCCS(=O)(=O)N1CCN(c2ccccc2F)CC1)c1ccc(Br)cc1 was read as Shiga toxin inh 12 and CHX counter 1.

Bioassay records deposited in PubChem by National Center for Advancing Translational Sciences (NCATS).
